# High-throughput results from PubChem BioAssay.
# Sampled rows, rich in hits. Any-hit rate of the full collection: about 3%.
# SENP8 block-1 = inhibitors of human SENP8 protease; purified SENP8, Z-RLRGG-aminoluciferin cleavage, luminescence; inhibition, % at 10 µM; 330,000 compounds, 1.2% hits; AID 2540; in the data active means inhibition above about 50%
# Target sequence (Q96LD8 whole entry, looked up): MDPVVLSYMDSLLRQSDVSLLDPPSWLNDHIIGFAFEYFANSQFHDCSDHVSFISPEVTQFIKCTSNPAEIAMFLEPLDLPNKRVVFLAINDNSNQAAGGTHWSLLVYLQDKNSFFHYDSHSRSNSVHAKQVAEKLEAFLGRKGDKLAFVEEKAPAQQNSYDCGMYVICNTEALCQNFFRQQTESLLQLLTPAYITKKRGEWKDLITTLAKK
# PPC-1+TRAIL kill = kills PPC-1 cancer cells in the presence of TRAIL; PPC-1 cells + TRAIL, ATPLite viability luminescence; cell killing (% activity), % at 4 µM or 5 µM; 220,000 compounds, 0.41% hits;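 active means cell killing above 50% in the first pass at 4 µM, then a duplicate retest at 5 µM averaging 50% or more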;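 further: plate controls were cells with TRAIL plus DMSO for no effect and medium-only wells lacking cells for full effect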
# SENP8 block-2 = inhibitors of human SENP8 protease; recombinant SENP8, Nedd8 substrate fluorescence; inhibition, % at 20 µM; 360,000 compounds, 0.64% hits; in the data active means inhibition mostly above about 40%, no sharp cut-off; inactive means mostly below about 27%
# TRAIL sens C8 = caspase-8 TRAIL sensitization; 360,000 compounds, 1% hits; NB7+C8 cells + TRAIL, ATPlite viability luminescence; inhibition (viability loss, TRAIL sensitization), % at 10 µM;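 active means compounds causing at least 50% loss of cell viability in the single-dose screen, relative to plate controls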
# SENP7 inh = SENP7 protease inhibition; 330,000 compounds, 1.5% hits; Q9BQF6; inhibition, % at 5 µM; recombinant SENP7, Z-RLRGG-aminoluciferin luminescence, 40 min;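 active means inhibition above about 50% at the single test dose, limit read from the data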;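 further: plate controls were DMSO with enzyme for no effect and no enzyme buffer wells for full effect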
# Target sequence (Q9BQF6 706-1050 limits assumed): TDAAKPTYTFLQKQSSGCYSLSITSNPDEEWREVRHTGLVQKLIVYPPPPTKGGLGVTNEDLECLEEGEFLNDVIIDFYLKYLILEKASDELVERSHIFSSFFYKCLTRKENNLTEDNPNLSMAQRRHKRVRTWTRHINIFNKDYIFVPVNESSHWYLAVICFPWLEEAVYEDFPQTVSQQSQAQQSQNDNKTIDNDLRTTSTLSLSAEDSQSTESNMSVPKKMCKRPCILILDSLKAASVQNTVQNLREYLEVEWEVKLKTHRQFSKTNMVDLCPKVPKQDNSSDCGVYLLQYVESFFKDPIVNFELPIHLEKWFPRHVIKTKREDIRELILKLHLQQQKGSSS
# SENP6 block = inhibitors of human SENP6 protease; Q9GZR1; Recombinant SENP6 catalytic domain, aminoluciferin luminescence; inhibition, % at 10 µM; 330,000 compounds, 1.8% hits;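 active means inhibition above about 50% at the single tested dose, limit read from the data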;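 further: plate controls were DMSO wells with enzyme for no effect and DMSO wells lacking enzyme for full effect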
# The depositor's hits bear a star; · = not tested or not shown.
SMILES,SENP8 block-1,PPC-1+TRAIL kill,SENP8 block-2,TRAIL sens C8,SENP7 inh,SENP6 block
CC1(C)C(C(=O)N2CCN(c3ccc(Cl)cc3)CC2)C1(C)C,6.5,·,14.1,-6.0,-2.3,5.1
C=CCn1c(O)c(C(CC)=NCc2cc(OC)cc(OC)c2)c(=O)[nH]c1=O,-7.3,20.4,20.2,49.6*,-5.3,-13.5
CC1CCC/C=C/C2CC(O)CC2C(O)/C=C/C(=O)O1 (stereo not given),-6.3,57.1*,19.1,21.7,-7.1,-21.8
C/C(=C\c1ccc(N(C)C)cc1)[N+](=O)[O-],2.7,35.5,-3.2,50.1*,0.4,-7.7
C[n+]1c2ccccc2nc2ccc(NCCO)cc21,71.4*,·,89.8*,23.0,41.0,81.2*
CSc1ccc(CN2CCN(C(=O)COc3cccc(C)c3)CC2)cc1,-4.2,10.6,20.0,4.4,-17.6,8.7
CNc1ccc2nc3ccccc3[n+](C)c2c1,47.1,·,71.8*,41.3,29.7,66.2*
O=C1NC(=S)NC(=O)C1Cc1ccccc1O,·,·,9.9,-10.2,·,·
O=C(CCc1ccc(O)cc1)N1C[C@H]2C[C@@H](C1)c1cccc(=O)n1C2,-7.5,·,32.9,3.9,-8.9,-8.9
ClCCOCCCl,0.0,·,15.3,14.2,15.6,12.6
CCOC(=O)c1c(N)n(Cc2ccco2)c2nc3ccccc3nc12,7.0,-10.5,-315.8,4.8,-2.3,13.8
Nc1ccccc1C(=O)OCC(=O)c1ccc2c(c1)OCCO2,94.8*,-7.2,-140.1,4.9,98.5*,95.4*
COc1ccc(-n2nnnc2C(c2cc3ccccc3o2)N2CCC(n3c(=O)[nH]c4ccccc43)CC2)cc1 (stereo not given),·,·,29.8,66.0*,·,·
CN(C(=O)Oc1ccc(C(=O)c2ccc(Cl)cc2)cc1)c1ccccc1,-1.2,-7.5,17.2,0.7,1.5,4.7
CCNCC(O)c1cccc(O)c1 (stereo not given),-7.0,·,2.8,5.7,-6.9,-10.3
COc1ccc(-[n+]2c(-c3ccccc3)cc(-c3ccc(C)cc3)cc2-c2ccccc2)cc1,-5.0,·,-173.5,57.0*,-8.1,-13.6
c1cncc(C2Nc3cccc4cccc(c34)N2)c1,13.6,18.8,52.3*,-6.2,3.2,34.6
Cc1ccccc1-[n+]1c(-c2ccccc2)cc(-c2ccccc2)cc1-c1ccccc1,-15.1,·,-426.9,67.5*,-2.0,-22.3
COc1ccc(C(CC(=O)N2CCC3(CC2)OCCO3)NS(=O)(=O)c2ccc(OC)cc2)cc1 (stereo not given),-10.9,54.1*,16.4,0.6,-3.0,-15.5
CCCOC(=O)c1ccc(-[n+]2c(-c3ccccc3)cc(-c3ccccc3)cc2-c2ccccc2)cc1,4.9,·,-310.1,58.3*,-1.1,-8.5
Cc1cc(OCC(=O)N2CCN(CC(=O)N3CCOCC3)CC2)c(C(C)C)cc1Cl,6.5,·,16.0,-4.1,1.7,-13.1
C=C1C(=O)O[C@H]2[C@H]1[C@H](OC(=O)CC(=O)O[C@@H]1C[C@@H](C)[C@@H]3C=CC(=O)[C@@]3(C)[C@H]3OC(=O)C(=C)[C@H]13)C[C@@H](C)[C@H]1C=CC(=O)[C@]12C,-5.1,3.6,20.9,26.7,4.3,-10.6
COc1ccc(CN2CCNCC2)cc1,-5.7,·,9.5,-12.4,-8.2,-6.5
Clc1cccc(C2NCc3ccccc3-n3cccc32)c1 (stereo not given),-7.8,30.6,13.9,-5.2,-27.7,-23.2
Nc1c(C(=O)OC2CCCCC2)c2nc3ccccc3nc2n1CC1CCCO1 (stereo not given),4.6,14.8,-281.3,10.7,6.8,16.7
SMILES,SENP8 block-1,PPC-1+TRAIL kill,SENP8 block-2,TRAIL sens C8,SENP7 inh,SENP6 block
O=C(COc1ccc(Cl)cc1)N1CCN(C2CCCC2)CC1,0.3,·,6.6,-16.1,1.5,4.5
C=CCN1C(=O)NC(=O)/C(=C/c2c(CCN(C)C(=O)c3ccccc3)cc3c(c2OC)OCO3)C1=O,-1.3,·,54.1*,9.3,-8.4,-19.9
CC1(C)CC(N(CCc2ccccc2)Cc2ccccc2)CCO1 (stereo not given),3.1,-9.2,19.5,-17.9,3.0,4.5
CC(C)(C#CC(=O)O)OOC(c1ccccc1)(c1ccccc1)c1ccccc1,-1.2,·,2.3,1.3,-2.6,-7.1
O=c1[nH]c2ccccc2n1C1CCN(C(c2cc3ccccc3o2)c2nnnn2-c2ccc3c(c2)OCCO3)CC1 (stereo not given),·,·,22.2,86.5*,·,·
O=C(O)CC1OCC=C2CN3CCC45C6=CC(=O)C(=O)C([N+](=O)[O-])=C6NC4C1C2CC35 (stereo not given),·,-4.0,111.7*,-25.2,·,·
COc1ccc(C(=O)N2CCC3(CC2)OCCO3)cc1,5.6,·,13.1,-3.7,-6.2,-8.0
COC(=O)C1CN(C#N)N(c2ccc(Cl)cc2)C12c1ccccc1-c1ccccc12 (stereo not given),1.2,17.3,9.6,91.3*,-0.3,-5.5
CC1CCCCC1NC1CCN(C)CC1 (stereo not given),4.3,·,13.3,8.1,4.5,-4.8
O=c1c2ccccc2[se]n1-c1ccccc1,61.2*,21.4,-10.7,-9.1,57.9*,72.2*
CCN1/C(=C/C=C/C2=[N+](CC)c3ccccc3C2(C)C)C(C)(C)c2ccccc21,·,·,41.2*,70.6*,·,·
COc1ccc(OC)c(N2C(=O)/C(=C/c3ccco3)C(=O)NC2=S)c1,22.5,·,·,·,-0.4,-43.1
COc1ccc(CN2Cc3cc(N4CCOCC4)ccc3-n3nncc3C2)cc1,·,·,-35.7,-8.1,·,·
O=c1[nH]c2ccccc2n1C1CCN(C(CCc2ccccc2)c2nnnn2Cc2ccccc2)CC1 (stereo not given),·,·,8.3,91.3*,·,·
Cc1ccc(NC(=O)CSc2nnc([C@@H](N)Cc3c[nH]c4ccccc34)o2)c(C)c1,2.3,11.9,5.8,-8.2,3.2,0.6
Cc1ccc(C[n+]2c(-c3ccc(C)cc3)cc(-c3ccc(C)cc3)cc2-c2ccc(C)cc2)cc1,-19.3,·,-487.7,63.0*,-10.6,-36.0
Cn1cnc(CCN)c1,-3.7,·,22.3,1.5,-8.1,-10.3
CCCCC1(CCCC)C(=O)NC(=Nc2cccc(C)c2)NC1=O,-9.5,12.8,20.9,-2.5,1.1,-3.2
CCOC(=O)c1c(N)n(CCCOC(=O)c2ccco2)c2nc3ccccc3nc12,21.4,20.7,-477.6,51.5*,19.8,15.1
CC(C)(O)/C=C/C(=O)C(C)(O)C1C(O)CC2(C)C3CC=C4C(C=C(O)C(=O)C4(C)C)C3(C)C(=O)CC12C (stereo not given),·,·,8.5,62.4*,·,·
COc1ccc(NC2Oc3cc4c(cc3C(c3cc(OC)c(OC)c(OC)c3)C2C)OCO4)cc1 (stereo not given),·,·,52.4*,20.2,·,·
CN(C)c1ccccc1,·,·,2.2,-7.9,·,·
